Data reported in PubChem BioAssay (NCI).
About 83,000 compounds went through this panel and 20% of them were active in at least one assay; those are over-represented in the sample as a whole.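 How to read the values: 0–100, growth inhibition (40 = 60% inhibited); 0, no net growth; -100 to 0, cell death (-40 = 40% of starting cells died; -100 = all dead).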 Values without a mark were called inactive. Active and inactive are the calls of the source.

Tested on: OVCAR-4 ovarian
Test: NCI-60 one-dose screen, 48 h (100 = growth as untreated, 0 = no growth, -100 = all killed)
Settings: 10 µM unless noted
Experimental: Growth inhibition of the OVCAR-4 human tumor cell line is measured as a screen for anti-cancer activity. Cells are grown in 96 well plates and exposed to the test compound for 48 hours. Compounds are tested at a single concentration, which is 10^-5 M for most compounds. The reported endpoint is percent growth (GI% or GIPRCNT), where numbers from 0 - 100% represent growth inhibition, and numbers from -100% - 0 represent cell death. For example, a value of 40 represents 60% growth inhibition. A value of 0 means no net growth occurred over the course of the experiment. A value of -40 indicates 40% of cells at the beginning of the experiment died by the end of the experiment. A value of -100 means all cells are dead at the end of the experiment.
NCI-60 Human Tumor Cell Lines Screen was performed using the standard one-dose NCI protocol, which is described in more detail at https://dtp.cancer.gov/discovery_development/nci-60/default.htm.
Compounds with GIPRCNT values below 10 were considered active. Activity score was based on GIPRCNT using the following formula: […]
Score is 0 for GIPRCNT values of 100 or above, 50 for GIPRCNT values of 0, and 100 for GIPRCNT values of -100.

| Structure (SMILES) | growth |
| --- | --- |
| Cc1ccc(S(=O)(=O)N(CC[C@@H]2C[C@H]2c2cc3ccccc3o2)S(=O)(=O)c2ccc(C)cc2)cc1 | 76.8% |
| COc1cc(/C=N/NC(=O)c2cn(C3CC3)c3c(OC)c(N4CC5CCCNC5C4)c(F)cc3c2=O)ccc1O (stereo not given) | -52.8% (active) |
| Cn1ccnc1C(=O)/C=C/c1ccc(CNC(=O)c2c(F)c(F)c(F)c(F)c2F)cc1 | 95.4% |
| Cc1cc(-c2ccc(Cl)cc2)n(Cc2nnc(SCC(=O)Nc3ccc(S(N)(=O)=O)cc3)n2-c2ccc([N+](=O)[O-])cc2)n1 | 86.5% |
| CNC(=O)c1c(NC(=O)c2ccccc2C(F)(F)F)sc2c1CCC(=O)C2 | 16.2% |
| CS(=O)(=O)Nc1cc(-c2ccc3ncc(C#N)c(Nc4cccc(Cl)c4F)c3c2)cnc1Cl | 19.1% |
| COc1ccc(COc2ccc(/C=C3\C(=O)Nc4ccccc43)cc2OC)cc1 | 99.8% |
| CC1(C)CC[C@]2(C(=O)N3CCOCC3)CC[C@]3(C)C(=CC[C@@H]4[C@@]5(C)C/C(=C/c6ccco6)C(=O)C(C)(C)[C@@H]5CC[C@]43C)[C@@H]2C1 | 60.9% |
| N#Cc1c(Nc2ccccc2)nn2c(-c3ccc([N+](=O)[O-])cc3)ccnc12 | 108% |
| Cc1ccc(S(=O)(=O)NCCNc2nc(Nc3ccc(N4CCN(C)CC4)cc3)nc3ccsc23)cc1 | 95.1% |
| CC(C)(C)n1nnnc1C(Nc1cccc2c1OCO2)c1cc2cccc3ccc4cccc1c4c32 (stereo not given) | 79.2% |
| Cc1cccc2c3c(sc12)C(c1ccc(F)cc1)C(C#N)=C(/N=C/c1ccc(Cl)cc1)O3 (stereo not given) | 70% |
| CC1(C)CC[C@]23CC[C@]4(C)[C@H](CC[C@@H]5[C@@]6(C)CCCN(CO)C(C)(C)[C@@H]6CC[C@]54C)[C@H]2[C@H]1OC3 | 85.6% |
| COc1ccc(C(=O)c2c(N)c(C#N)cn2-c2ccccc2OC)cc1 | 63.3% |
| NS(=O)(=O)c1ccc(Nc2nc(SCC(=O)c3ccc(Cl)cc3)nc3c2CCCC3)cc1 | 47.7% |
| N#Cc1cn(Cc2ccc(Cl)cc2Cl)c(C(=O)c2ccc(Br)cc2)c1N | 100% |
| O=S(=O)(Nc1cccc2ccccc12)c1ccc(-c2cnc(C3CC3)o2)cc1 | 64.1% |
| CN1CCN(Cc2ccc(NC(=O)c3cncc(C#Cc4cnn5cccnc45)c3)cc2C(F)(F)F)CC1 | 27.9% |
| CCn1c(SCC(=O)Nc2cccc(C(=O)/C=C/c3cc(OC)c(OC)c(OC)c3)c2)nc2ccccc2c1=O | 39.9% |
| O=C(CSc1nc2ccccc2c(=O)n1-c1ccccc1)Nc1cccc(C(=O)/C=C/c2ccccc2Cl)c1 | 102% |

| Structure (SMILES) | growth |
| --- | --- |
| Cc1nn(-c2ccccc2)c2ncnc(N/N=C/c3cccc(O)c3)c12 | 30.2% |
| O=C(CNc1nc(-c2cccc([N+](=O)[O-])c2)cs1)Nc1cccc([N+](=O)[O-])c1 | 5.36% (active) |
| Cc1nc(-c2ccccc2O)ccc1C(=O)N=Nc1c(O)[nH]c2ccc(Br)cc12 | 102% |
| COc1ccc(Cn2cc3c(c2-c2cc(OC)c(OC)c(OC)c2)CCc2c(CN4CCCC4)noc2-3)cc1 | 55.2% |
| Brc1ccccc1/C=N/Nc1nc(N/N=C/c2ccccc2Br)nc(N2CCOCC2)n1 | 96.2% |
| COc1cc2oc(-c3cccc(NC(=O)c4cc(N)ccc4Cl)c3)cc(=O)c2c(OC)c1OC | 97.6% |
| O=C(NCCN1CCCC1)c1ccc(-c2nc3ccc4[nH]ncc4c3c3c2CCCC3)cc1 | 16% |
| CCCC(=O)NC(c1cccnc1)c1cc(C(C)(C)C)c2cccnc2c1O (stereo not given) | 31.1% |
| NC(N)=Nc1ccc(Oc2cccc(Nc3ccc(Cl)c(C(F)(F)F)c3)c2)cn1 | 6.69% (active) |
| COc1ccc(C(=O)CSc2nc3c(c(Nc4ccc(S(N)(=O)=O)cc4)n2)CCCC3)cc1 | 87.8% |
| COc1cc2nc(Cl)nc(Nc3cccc(C4=Nc5c(N)nc(N)nc5NC(c5ccc(Cl)cc5)C4)c3)c2cc1OC (stereo not given) | 101% |
| COc1ccc(-c2nc3ccc(-c4nnc(SCC(=O)Nc5ccc(C(=O)/C=C/c6ccc(Cl)cc6)cc5)o4)cc3[nH]2)cc1 | 103% |
| C=CCn1c(SCC(=O)Nc2ccc(C(=O)/C=C/c3ccc(Cl)cc3)cc2)nnc1-c1c[nH]c2ccccc12 | 66.9% |
| Cn1ccnc1C(=O)/C=C/c1ccc(NC(=O)c2ccc(F)cc2)cc1 | 37.1% |
| COc1ccc(S(=O)(=O)NCCCNc2nccc(-c3cn(C(C)(C)C)nc3-c3ccc(Cl)c(OC)c3)n2)cc1 | 58.9% |
| Cc1cc(C)c2sc(=O)n(Cc3nnc(SCCC(=O)O)o3)c2n1 | 108% |
| O=C(CSc1nc2ccccc2c(=O)n1-c1ccc(Cl)cc1)N/N=C/c1ccc(N2CCCCC2)cc1 | 58.6% |
| CS(=O)(=O)Nc1cc(-c2ccc3ncc(C#N)c(NCc4cccc(F)c4)c3c2)cnc1Cl | 11.3% |
| CS(=O)(=O)Nc1cc(-c2ccc3ncc(C#N)c(NCc4ccccc4O)c3c2)cnc1Cl | 14.1% |
| C=CCn1c(SCC(=O)Nc2ccc(C(=O)/C=C/c3cccc([N+](=O)[O-])c3)cc2)nnc1-c1c[nH]c2ccccc12 | 74.9% |
